PubChem BioAssay (NCI)
About 83,000 compounds went through this panel and 20% of them were active in at least one assay; those are over-represented in the sample as a whole.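 In brief: 96-well plates, 48 h treatment, single concentration, percent growth endpoint.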 Values without a mark were called inactive. Active and inactive are the calls of the source. The calls were made as follows: active = growth percent below 10; inactive = the rest.

tested on: MOLT-4 leukemia; test: NCI-60 one-dose screen, 48 h (100 = growth as untreated, 0 = no growth, -100 = all killed); settings: 10 µM unless noted

Compound	growth
Cc1ccc2sc3c(NCCCNCCO)nc4ccccc4c3c(=O)c2c1	-39.3% (active)
NCCOc1ncccc1/C=C1\c2ccccc2-c2ccc(F)cc21	2.25% (active)
CNCCNc1nc2ccccc2c2c(=O)c3cc(OC)ccc3sc12	-28.8% (active)
CC(C)c1ccc(S(=O)(=O)NC(=O)NC2CCCC2)cc1	94.6%
COc1cc(/C=C2\CN(C)C/C(=C\c3cc(CN4CCCC4)c(O)c(OC)c3)C2=O)cc(CN2CCCC2)c1O	57.6%
Nc1ccccc1-c1ccc(-c2ccc(Cl)cc2)c2c1[nH]c1ccccc12	25.8%
O=C(Cn1cc(COc2ncnc3c2cnn3-c2ccccc2)nn1)Nc1ccccn1	89.9%
NCCOc1ccccc1/C=C1\c2ccccc2-c2ccc([N+](=O)[O-])cc21	-14.1% (active)
COc1cc(/C(C#N)=C/c2nc3c(N4CCOCC4)nc(Cl)nc3n2C)cc(OC)c1OC	9.93% (active)
Cc1ccc2cccc(Oc3ccc(Nc4ncnc5onc(-c6ccccc6)c45)cc3)c2n1	72.2%
COC(=O)/C(CCC=C(C)C)=C1\[C@@H](OC(C)=O)C[C@@]2(C)[C@H]1C[C@@H](O)[C@H]1[C@@]3(C)CC[C@H](NCc4ccccc4)[C@@H](C)[C@@H]3CC[C@@]12C	28.1%
COc1cc(/C=C/C(=O)c2ccc(Cl)cc2)cc(CN2CCCCC2)c1O	64.3%
O=C(/C=C/c1ccc(Cl)cc1)c1ccc(Nc2nc(NCCO)nc(Nc3ccc(Cl)cc3)n2)cc1	46.1%
CN1CCN(Cc2ccc(NC(=O)c3[nH]ncc3Nc3cc(OC4CCCC4)ncn3)cc2)CC1	5.56% (active)
Cn1c(/C=C(\C#N)c2ccccc2)nc2c(N3CCOCC3)nc(Cl)nc21	-12.4% (active)
CCN1C(=O)N(CC)C2Nn3c(s/c(=C\c4ccccc4F)c3=O)=NC21 (centres undefined)	44%
Cc1ccccc1CNC(=O)C1CN(c2ccc(Cl)cc2)N(c2ccc(Cl)cc2)C1=O (centres undefined)	81.1%
CCCCC1CCc2cccc3c(SCC(=O)N(C)c4ccc(Cl)cc4)cc[n+]1c23 (centres undefined)	98.7%
Clc1ccc(Oc2ccc(Nc3ncnc4onc(-c5ccccc5)c34)cc2)c(Cl)c1	89.8%
O=C(O)c1cn(C2CC2)c2cc(N3CCN(C(=O)C[n+]4ccccc4)CC3)c(F)cc2c1=O	104%

Compound	growth
O=C(CSc1nc2ccccc2c(=O)n1-c1ccccc1)Nc1ccc(C(=O)/C=C/c2ccc(Cl)cc2)cc1	99.5%
Cc1nc(Nc2cn[nH]c2C(=O)Nc2ccc(CN3CCN(C)CC3)cc2)c2ccsc2n1	45.8%
CN1C(=O)N(C)C2Nn3c(s/c(=C4\C(=O)N(CCc5ccccc5)c5ccccc54)c3=O)=NC21 (centres undefined)	70.8%
O=C(/C=C/c1ccc(C(F)(F)F)cc1)c1ccc(Nc2nc(NCCO)nc(N3CCOCC3)n2)cc1	5.76% (active)
COc1cc(/C=C/C(=O)c2ccc(Nc3nc(NCCO)nc(N4CCOCC4)n3)cc2)cc(OC)c1OC	0.216% (active)
COc1cc(/C=C2\CN(S(=O)(=O)c3ccccc3)C/C(=C\c3cc(CN4CCCC4)c(O)c(OC)c3)C2=O)cc(CN2CCCC2)c1O	1.22% (active)
O=c1c2cc(F)ccc2sc2c(Nc3ccncc3)nc3ccccc3c12	-36.9% (active)
O=c1c2cc(F)ccc2sc2c(NCCN3CCCC3)nc3ccccc3c12	5.14% (active)
CNC(=O)c1cc(Oc2ccc(CC(=O)Nc3cc(C(C)(C)C)cn3C)cc2)ccn1	69.6%
COc1cc2nc(NC3CCCC3)nc(NC3CCN(C(C)C)CC3)c2cc1OC	54.1%
O=C(NCc1ccco1)C1CN(c2ccc(Cl)cc2)N(c2ccc(Cl)cc2)C1=O (centres undefined)	28.3%
COc1cccc2cc(N(C)c3nc(C)nc4ccsc34)ccc12	3.39% (active)
CN1C(=O)N(C)C2(c3ccccc3)OC(=S)NC12c1ccccc1 (centres undefined)	103%
Nc1nc(-c2cnccn2)nn1-c1nc2ccccc2s1	94.7%
COc1ccc(N)c(-c2cc3c(c4c2[nH]c2ccc(OC)cc24)CCCC3)c1	68.8%
COc1cccc(/C(C#N)=C/c2nc3c(N4CCOCC4)nc(Cl)nc3n2C)c1	-19.4% (active)
O=c1c(-c2nc3ccccc3[nH]2)cc2ccccc2n1Cc1cn(Cc2ccc(N3CCOCC3)cc2)nn1	99%
Cn1c2c(c(=O)[nH]c1=O)NC1=C(C(=O)c3ccccc31)C1(C=C(O)c3ccccc31)N2 (centres undefined)	121%
COC(=O)/C(CCC=C(C)C)=C1\[C@@H](OC(C)=O)C[C@@]2(C)[C@H]1C[C@@H](O)[C@H]1[C@@]3(C)CC[C@H](NCCCNCCCCNCCCN)[C@@H](C)[C@@H]3CC[C@@]12C	65.4%
